S1P4 ag – agonists of human S1P4 receptor; O95977; S1P4-expressing cell line, agonist reporter assay; activation, % at 4.98 µM; 220,000 tested, 0.35% active; AID 1509; in the data active = activation above about 11%
Target sequence (O95977 whole entry, looked up): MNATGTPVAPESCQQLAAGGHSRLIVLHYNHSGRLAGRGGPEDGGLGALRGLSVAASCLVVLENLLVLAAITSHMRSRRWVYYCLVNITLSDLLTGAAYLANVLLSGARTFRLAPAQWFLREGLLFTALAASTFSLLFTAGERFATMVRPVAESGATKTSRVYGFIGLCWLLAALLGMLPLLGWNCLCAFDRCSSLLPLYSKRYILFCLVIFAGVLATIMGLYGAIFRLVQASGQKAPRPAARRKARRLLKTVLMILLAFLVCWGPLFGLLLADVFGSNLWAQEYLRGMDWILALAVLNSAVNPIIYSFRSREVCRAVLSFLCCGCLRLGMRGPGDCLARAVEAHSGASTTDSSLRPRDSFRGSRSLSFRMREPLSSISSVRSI
Insulin prom inh – TRM-6 insulin promoter activity inhibition. 130,000 tested, 0.9% active. inhibition, % at 2 µM. TRM-6 cells (human fetal islet line), insulin promoter-eGFP reporter, imaging; reporter expression induced with tamoxifen;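 active = inhibition above the mean plus 3 SD, with well images judged a real hit on visual review, cut at about 60% in these data, passing the limit was not always enough; inconclusive = inhibition over the cutoff but images rejected on review; inactive = inhibition not above the cutoff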
Hsp70 act – switches on Hsp70 transcription. HeLa Hsp70 promoter luciferase reporter, luminescence; scaled: vehicle 0, proteasome-inhibitor control 100%. activation, % at 10 µM. 200,000 tested, 0.04% active;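 active = activation above the mean across all tested compounds plus 3 SD, cutoff set per campaign, cut at about 5.5% in these data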
S1P3 antag – antagonists of human S1P3 receptor; Q99500; CHO S1P3 NFAT-BLA reporter, FRET fluorescence, antagonist mode; inhibition, % at 4.98 µM; 170,000 tested, 0.27% active; AID 485;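 active = inhibition above the plate cutoff, the mean inhibition of test wells on that plate plus 3 SD, cut at about 28% in these data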;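 note: cells challenged with S1P at its EC80 of 0.8 µM; blue over green emission ratio from cleaved BLA substrate after 4 h stimulation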
Ins promoter up – MIN6 insulin promoter up-regulation. 190,000 tested, 0.3% active. MIN6 insulin promoter-GFP reporter, high-content imaging; hits give high values. z-score at 5 µM;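 active = z-score above 3 at 5 µM with at least 500 cells counted in the well; inconclusive = wells under 500 cells, flagged as cytotoxic or low count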
S1P4 antagonist – human S1P4 receptor antagonism; AID 1510; inhibition, % at 4.98 µM; O95977; 220,000 tested, 0.26% active; S1P4-expressing cells, antagonist mode, reporter read-out; in the data active = inhibition above about 29%
S1P4 antag conf – human S1P4 antagonism, confirmation. 520 tested, 71% active. S1P4-expressing cell line, antagonist mode, reporter read-out. shares compounds with S1P4 antagonist. inhibition, % at 4.98 µM. AID 1524; in the data active = inhibition above about 30%
S1P1 antagonist – counter-screen for S1P4 antagonists: antagonists of human S1P1. 520 tested, 37% active. cell-based S1P1 antagonist counterscreen, inhibition. shares compounds with S1P4 antagonist. inhibition, % at 4.98 µM; in the data active = inhibition above about 40%;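 note: receptor stimulated with S1P near its EC80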
Hits are given with their value; . = inactive; ? = inconclusive; / = not tested or not shown. Most compounds without a hit are left out; they make up all but 1.5% or so of the library.

SMILES	S1P4 ag	Insulin prom inh	Hsp70 act	S1P3 antag	Ins promoter up	S1P4 antagonist	S1P4 antag conf	S1P1 antagonist
Cc1ccc(C)c(N(C(=O)Cn2nnc3ccccc32)C(C(=O)NCc2ccco2)c2ccncc2)c1 (stereo not given)	.	/	.	.	.	34	.	.
CN(C)c1ccc(C(=O)c2ccc(N(C)C)c3ccccc23)cc1	.	.	.	/	.	34	50	60
Cc1ccccc1-c1cc2c(nn1)-c1ccccc1C2=O	.	.	.	/	.	93	.	.
COc1ccc(-n2ncc(Cl)c(Cl)c2=O)cc1	.	/	.	.	.	95	118	57
C=C1C(=O)C=C2CN(C(=O)c3ccccc3)[C@@](Cc3ccc(F)cc3)(C(=O)OC)[C@@H]12	.	.	.	.	?	60	119	143
COc1ccc(/C=N/OCC(=O)N(Cc2ccc(OC)cc2)c2ccccc2C(=O)O)cc1	.	.	.	.	.	.	/	/
COc1ccccc1N1CCN(C(=O)c2ccc([N+](=O)[O-])s2)CC1	.	/	.	.	.	.	/	/
COc1ccc(-c2cc(C(F)(F)F)nc(SCC(=O)N3CC(C)OC(C)C3)n2)cc1OC (stereo not given)	.	/	.	.	/	.	/	/
N=c1n(CCN2CCCCC2)c2ccccc2n1CC(O)c1ccc(Cl)c(Cl)c1 (stereo not given)	.	.	.	/	.	55	58	59
O=C(NCc1ccco1)c1ccc2c(c1)CCO2	.	/	/	.	.	30	.	.
C=CCN(C(=O)CSC1=NC(=O)CN1C(C)=O)c1nc(C)c(-c2ccccc2)s1	.	/	.	.	.	.	/	/
O=C1/C(=C/c2ccc(O)cc2)SC(=S)N1CC1CCCO1 (stereo not given)	.	/	/	.	/	30	.	.
COC(=O)c1cc(=O)n(Cc2ccco2)c(=Nc2ccc(F)c(Cl)c2)s1	.	/	.	.	.	34	102	60
O=C(c1ccccc1)c1ccccc1N1C(=O)C=CC1=O	.	/	/	.	.	38	104	.
Cc1ccc(S(=O)(=O)CCN2C=CC(C(F)(F)F)=NCC2)cc1	.	/	/	.	.	33	.	.
Cc1c(C=O)c(C=O)c(C)n1Cc1ccccc1	.	.	.	/	/	35	42	.
COC(=O)COc1ccc(S(=O)(=O)N2CCN(c3ccccc3F)CC2)cc1C	.	.	.	.	.	35	.	.
Cc1ccc(-n2nnnc2C(Cl)c2nnnn2-c2ccc(C)cc2)cc1	.	.	.	.	.	47	74	.
O=C(c1cc(COc2ccc3ncccc3c2)on1)N1CCCCCC1	.	/	.	.	.	.	/	/
Cc1[nH]n(-c2ccccc2)c(=O)c1C=NC1CCCCCC1	.	/	.	.	.	.	/	/
C(=N\n1cnnc1)/c1ccc2c(c1)OCO2	.	.	.	.	.	31	.	.
NC(=O)c1ccc[n+](CC(=O)OCCC23CC4CC(CC(C4)C2)C3)c1	.	/	.	/	.	.	/	/
O=C(NCc1ccncc1)Nc1ccccc1F	.	.	.	.	/	.	/	/
Cc1ccc(C(=O)NC(C#N)=C(Cl)Cl)cc1	.	.	.	.	.	60	110	.
CCOc1ccc(C2/C(=C(\O)c3c(C)[nH]c(C(=O)OC)c3C)C(=O)C(=O)N2CCN(C)C)cc1 (stereo not given)	.	.	.	.	/	.	/	/
SMILES	S1P4 ag	Insulin prom inh	Hsp70 act	S1P3 antag	Ins promoter up	S1P4 antagonist	S1P4 antag conf	S1P1 antagonist
Cc1ccccc1NC(=O)COC(=O)c1cc(=O)c2ccccc2o1	.	.	.	.	.	.	/	/
CC(=O)n1cc(N(C(=O)CCl)c2ccc(Cl)cc2)c2ccccc21	.	/	/	.	?	60	115	41
CCOC(=O)CS(=O)(=O)c1nc(-c2ccccc2)cc(C(F)(F)F)n1	.	.	.	.	.	98	115	.
Cc1ccc(S(=O)(=O)Nc2cccc3ncccc23)s1	.	/	.	.	.	47	108	109
CCCS(=O)(=O)c1nnnn1-c1cccc(OC)c1	.	.	.	.	.	38	111	.
CN(NC(=O)Nc1ccc(Cl)cc1)c1ncc(C(F)(F)F)cc1Cl	.	.	.	/	/	.	/	/
Cc1cc(S(=O)(=O)n2ccnc2)c(Cl)cc1Cl	.	.	.	.	.	.	/	/
O=C(/C=C/c1ccc(Br)cc1)c1ccco1	.	.	.	.	/	54	81	.
CC(C)(C)c1ccc(NC(=O)Nc2ccc(F)cc2)cc1	.	.	.	.	/	.	/	/
CCCCNC(=O)CSc1nc2ccsc2c(=O)n1C1CCN(C(=O)OCC)CC1	.	.	.	/	.	.	/	/
Nc1nc(CCl)nc(Nc2cccc3ccccc23)n1	.	/	/	.	.	33	55	.
COc1ccc(C=C(c2nc3ccccc3s2)c2nc3ccccc3s2)cc1O	.	.	.	.	.	29	58	.
CC(=O)Nc1ccc(S(=O)(=O)N2CCSC2c2ccc(C)cc2)cc1 (stereo not given)	.	.	.	.	.	.	/	/
CN(C(=O)C(Cl)Cl)c1ccc(OC(=O)c2ccco2)cc1	.	.	.	.	/	33	34	.
CC(=O)c1c(C(C)=O)c(C)n(Cc2ccccc2)c1C	.	.	.	.	.	.	/	/
COc1ccc2c(c1)c(/C=N/Nc1nc3ccccc3[nH]1)c(C)n2C	.	/	/	.	.	32	.	.
O=C1NC(=O)C2(COC(c3cccnc3)OC2)S1 (stereo not given)	.	.	.	.	.	.	/	/
CC1=C(C)/C(=N\OS(=O)(=O)c2ccccc2)C=CC1=O	.	.	.	/	/	42	69	.
Cc1[nH][nH]c(=O)c1C(c1ccc(-c2ccc(Cl)cc2Cl)o1)c1c(C)[nH][nH]c1=O	.	.	.	/	.	.	/	/
CCc1ccc2c(c1)/C(=C/C(=O)c1cccs1)C(=O)N2	.	.	.	/	.	66	109	78
O=C(c1ccco1)c1cn(CC(=O)N2CCCCCC2)c2ccccc12	.	/	.	.	.	.	/	/
COc1ccc(/C=C/C(=O)c2c(O)c(OC)c3occc3c2OC)cc1	.	/	.	.	.	34	52	.
CC1=CC(C)(C)Nc2ccc(OC(=O)c3ccco3)cc21	.	.	.	.	.	30	56	.
S=c1sc2c(Cl)ncnc2n1-c1ccccc1	.	.	.	.	?	32	121	86
CCn1cnc2scc(-c3ccccc3)c2c1=O	.	.	.	.	.	.	/	/
O=C(NCc1cccnc1)/C(=C/c1ccc(-c2cccc(Cl)c2)o1)S(=O)(=O)c1ccccc1	.	/	.	/	.	65	105	72
COc1cccc(OC)c1C(=O)NC(=S)Nc1cc(-c2nc3ccccc3[nH]2)ccc1Cl	.	.	.	.	.	.	/	/
CC(=O)Nc1c(C)ccc(S(N)(=O)=O)c1C	.	/	.	.	.	.	/	/

Source: PubChem
